Bioassay records from PubChem.
Giardia FBPA inh = blocks Giardia fructose-bisphosphate aldolase activity; A8B2U2; purified Giardia FBPA; Potency, µM (titrated, usually from 59.6 µM), hits mostly inhibitors; 0.71% of 290,000 active; AID 2451; further: nearly all actives have a fitted effect of over 55% in size
Target sequence (A8B2U2 whole entry, looked up): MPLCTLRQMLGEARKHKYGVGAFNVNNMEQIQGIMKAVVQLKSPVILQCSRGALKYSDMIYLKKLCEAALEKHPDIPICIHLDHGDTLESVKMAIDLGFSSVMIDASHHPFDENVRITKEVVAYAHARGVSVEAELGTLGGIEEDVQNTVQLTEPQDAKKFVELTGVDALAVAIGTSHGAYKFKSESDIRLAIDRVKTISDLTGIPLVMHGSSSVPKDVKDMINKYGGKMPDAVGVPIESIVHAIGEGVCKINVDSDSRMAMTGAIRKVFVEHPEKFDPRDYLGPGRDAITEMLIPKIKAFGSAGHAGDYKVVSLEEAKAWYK
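Giardia FBPA (40 nM reagent) was preincubated 10 min at RT with compound (up to 57.5 uM final), then substrate plus GAPDH/TPI/NAD/arsenate coupling system with diaphorase/resazurin was added; resorufin fluorescence (525/598 nm) was read after 20 min.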
Pf growth 48h = inhibits P. falciparum growth in the first generation, 48 h; 5.9% of 310,000 active; AID 504832; Potency, µM (highest dose often 28.7 µM), hits mostly inhibitors; P. falciparum luciferase growth in erythrocytes, 48 h
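Compounds are pin-transferred into medium, infected erythrocytes (2% hematocrit, 0.1% parasitemia final) are added, and plates sit one parasite generation at 37 C in 5% CO2. Detection reagent is then added and luminescence measured.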
Sm TGR inh = inhibitors of Schistosoma mansoni thioredoxin glutathione reductase | purified TGR, DTNB reduction, TNB absorbance 405 nm | Q962Y6 | 3% of 360,000 active | Potency, µM (titrated, usually from 114 µM), most hits filed as inhibitors | AID 485364; further: nearly all actives have a fitted effect of over 60% in size
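First, TGR (20 nM dispensed) and NADPH were mixed with compound. Second, a 15 min room-temperature incubation followed. Third, further NADPH and then DTNB were added to start the reaction. Finally, TNB absorbance was monitored kinetically.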
HCMV antiviral = inhibitors of human cytomegalovirus; activity change, negative = inhibition, % at 57.5 µM; 4.5% of 410,000 active; HFF cells, HCMV-luciferase reporter, 72 h; stronger effect = lower value; in the data active means activity change below about -60%; inconclusive means no clear call, values can overlap the other calls; inactive means above about -39%
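Screen run at 2 compound doses on HFFs infected with reporter HCMV, MOI 1 PFU/cell. Luciferase activity from cell lysates at 72 h post infection gave inhibition relative to buffer-only and Salinomycin wells.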
Pf growth 96h = P. falciparum growth inhibition at 96 hours; Potency, µM (series often up to 28.7 µM), usual class: inhibitors; P. falciparum luciferase reporter growth, 96 h; 6.9% of 320,000 active; AID 504834
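Readout is luminescence from an integrated firefly luciferase in P. falciparum. Red cells, 2% hematocrit and 0.05% parasitemia final, were cultured with compound through two parasite generations (96 hours) at 37 C, 5% CO2.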
Large screens that a line does not name were inactive. Shown are actives, neighbours in structure and some others; about 14% of the full set was active somewhere. Unless noted, the call rests on the fitted dose curve; in most records, active means well fitted curve in the direction sought with a large enough effect; inconclusive means small, poorly fitted or top-dose-only effect, or another doubt; inactive means no such curve, though single readings can be large; an effect the other way counts as inactive or inconclusive.

CCCCCCC1/C(=N\NC(=O)c2ccccc2)CCC1C(=O)OC (centres undefined)	none (no result: Pf growth 48h)
COc1ccc(CCNC(=O)c2ccc(N(C)S(=O)(=O)c3ccccc3)cc2)cc1	Pf growth 48h 2.1µM, Pf growth 96h inconclusive
O=[N+]([O-])c1ccc(O)c(-c2cc(C(F)(F)F)nc(-c3ccccc3)n2)c1	Pf growth 48h 0.37µM, HCMV antiviral -101
CC(=O)O[C@@H]1C(=O)[C@@]2(C)[C@H](O)C[C@H]3OC[C@]3(OC(C)=O)[C@@H]2[C@H](OC(=O)c2ccccc2)[C@@]2(O)C[C@H](OC(=O)[C@@H](O)[C@@H](NC(=O)c3ccccc3)c3ccccc3)C(C)=C1C2(C)C (stereo in doubt)	none (no result: Pf growth 48h, Sm TGR inh, HCMV antiviral, Pf growth 96h)
CC(=O)NC(C)c1cc(Cl)c2ccccc2c1O (centres undefined)	none (no result: Giardia FBPA inh)
Cc1ccc(NC(=O)C2OCCc3ccccc32)cc1Cl (centres undefined)	Pf growth 96h 8.3µM
Cn1ccnc1-c1ccc(-c2nccn2C)cc1	none
O=c1ccc(-c2ccc([N+](=O)[O-])cc2)nn1-c1ccccc1	none
Cc1ccc2oc(-c3ccc(C)c(NC(=O)/C=C/c4ccc(Cl)cc4)c3)nc2c1	none (no result: Giardia FBPA inh, Pf growth 48h, Pf growth 96h)
Cc1ccc(SCC2(O)CCN(S(=O)(=O)c3ccc(Cl)cc3)CC2)cc1	Pf growth 48h inconclusive
O=C(COc1cccc(C(F)(F)F)c1)Nc1ccccc1N1CCCCC1	Pf growth 48h 10µM, Pf growth 96h inconclusive (no result: Giardia FBPA inh)
CC1CN(C(=S)Nc2cccc(Cl)c2)CC(C)O1 (centres undefined)	Sm TGR inh inconclusive, Pf growth 96h inconclusive
CSCCC1c2cccn2-c2ccccc2N1C=Nc1c(C)cccc1C (centres undefined)	none (no result: Giardia FBPA inh, Pf growth 48h, Sm TGR inh, Pf growth 96h)
CCCOc1ccc(/C=C/C(=O)N2CCN(C(=O)c3ccco3)CC2)cc1OC	none (no result: Giardia FBPA inh, Pf growth 48h, Sm TGR inh, Pf growth 96h)
c1ccc(C2CC3CC(c4ccco4)N2O3)cc1 (centres undefined)	Pf growth 48h inconclusive, Sm TGR inh 35.5µM
CC(=O)Nc1ccc(S(=O)(=O)N(C)c2ccc(OCC(=O)NCCc3ccccc3F)cc2)cc1	HCMV antiviral -62 (no result: Giardia FBPA inh, Pf growth 48h, Sm TGR inh, Pf growth 96h)
O=C(O)c1ccc(S(=O)(=O)N[C@H](Cc2c[nH]c3ccccc23)C(=O)O)cc1	none (no result: HCMV antiviral)
O=c1c2ccccc2nc(/C=C/c2c[nH]c3ccccc23)n1CCO	Pf growth 48h inconclusive
Cc1cccc(Nc2nc(-c3ccc(F)cc3)cs2)n1	Pf growth 96h 12µM
Cc1ccc(-c2ccc(=O)n(CCC(=O)N3CCN(c4cccc(C)c4)C(C)C3)n2)cc1 (centres undefined)	Pf growth 48h inconclusive
CCOc1ccc(N2C(=O)CC(Sc3n[nH]c(-c4ccccc4)n3)C2=O)cc1 (centres undefined)	Sm TGR inh 0.631µM
CN=C(NC1CCCCC1)c1ccc([N+](=O)[O-])cc1	Giardia FBPA inh inconclusive
Cc1cc(NC(=O)c2cc(-c3ccccn3)nc3c(Cl)cccc23)no1	Pf growth 96h 2.1µM
CC1CCN(C(=O)Cn2cc(SCC(=O)NCc3ccccc3)c3ccccc32)CC1	HCMV antiviral -85 (no result: Giardia FBPA inh, Pf growth 48h, Pf growth 96h)
Cc1ccc(C)c(OCc2cc(C(=O)NC3CCOC(C)(C)C3)no2)c1 (centres undefined)	Pf growth 96h 10.4µM
CS(=O)(=O)Nc1cccc(-c2ccc3ncnc(NCc4cccs4)c3c2)c1	none (no result: Pf growth 48h, Sm TGR inh, HCMV antiviral, Pf growth 96h)
COc1ccc(-c2csc3ncnc(N4CCN(S(=O)(=O)c5cccs5)CC4)c23)cc1	Pf growth 48h inconclusive, HCMV antiviral -71 (no result: Giardia FBPA inh)
Cc1ccc(S(=O)(=O)N2CCN(C(=O)CN3C(=O)c4ccc([N+](=O)[O-])cc4C3=O)CC2)c(C)c1	none (no result: Giardia FBPA inh)
Cc1nc2c(c3c1[nH]c1ccccc13)C(O)CC(C)(C)C2 (centres undefined)	Pf growth 48h inconclusive, HCMV antiviral -89.8
Cc1ccc(-c2nnc(N3CCN(C(=O)c4cccs4)CC3)c3ccccc23)cc1	Pf growth 48h 8.28µM, Pf growth 96h 4.65µM
COCc1ccc(C(=O)NC2CCCc3c2cnn3-c2cc(C)cc(C)c2)s1 (centres undefined)	Pf growth 48h inconclusive, HCMV antiviral inconclusive, Pf growth 96h 7.4µM
CCN1CCN(C(=O)CN(c2ccc(F)cc2)S(=O)(=O)c2ccc(OC)c(OC)c2)CC1	HCMV antiviral inconclusive, Pf growth 96h 6.6µM
CCOC(=O)c1c(C)[nH]c(C)c1S(=O)(=O)N(C)CC(=O)N1CCN(c2ccc(OC)cc2)CC1	none (no result: Giardia FBPA inh)
Cn1ncc([N+](=O)[O-])c1C(=O)Nc1cccc2ccccc12	HCMV antiviral -62.9, Pf growth 96h 2.33µM
COc1ccc(Cl)cc1NC(=O)CSc1cn(CC(=O)N2CCCCC2)c2ccccc12	HCMV antiviral -72 (no result: Giardia FBPA inh, Pf growth 48h, Pf growth 96h)
